Experimental data reported in PubChem BioAssay AID1076 (NMMLSC, 2008).
Activity calls are given as the source filed them.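 Rule for the calls: active = cell event count below 40, meaning activity score above 60 where score is 100 minus count; inactive = the rest.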

Test: cytotoxicity in LNCaP prostate cells – cell-based, cell event count, single point, cytotoxicity control for prostate differentiation activator project, confirmation (AID 1076);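 note: counts scatter-gated live cells after medium removal discards detached dead cells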
Conditions: LNCaP cell loss, flow cytometry event count, 4 d, stronger effect = lower value

Compound	cell event count (at 100 µM)	cell event count (event count, at 10 µM)
COc1ccccc1N1CCN(c2nc3ccccc3nc2C(C#N)C(=O)OC(C)C)CC1 (stereo unspecified)	110 (inactive)	252
Cc1ccccc1OCc1nc(-c2ccc(NC(=O)c3ccc4c(c3)OCO4)cc2)no1	31 (inactive)	154
COc1ccc(-c2cc(-c3ccc(F)cc3)nc(N3CCN(C)CC3)n2)cc1	3 (inactive)	118
CCN1CCN(C(=O)C2CCN(Cc3nc(-c4cccc(Cl)c4)oc3C)CC2)CC1	12 (inactive)	192
CCCCC(=O)NCCc1ccc(S(N)(=O)=O)cc1	238 (inactive)	92.5
Nc1ccccc1NC(=O)c1ccccc1N	236 (inactive)	313
CCn1c(=O)cc(OCC(=O)O)c2ccccc21	22 (inactive)	99.5
CCc1ccc(CNC(=O)CN2C(=O)COc3ccccc32)cc1	78 (inactive)	118
CCN1CCN(C(c2cccs2)C(C)NS(=O)(=O)c2ccc(Br)cc2)CC1 (stereo unspecified)	17 (active)	62
CCOc1ccc(C(=O)Nc2ccc(Cl)cn2)cc1Cl	41 (inactive)	86
Cc1cc(=O)n2nc(N3CCCC(C(=O)NCc4ccco4)C3)sc2n1 (stereo unspecified)	325 (inactive)	102
Cc1ccc(-c2noc(CCC(=O)NCCCN3CCN(c4cccc(Cl)c4)CC3)n2)cc1	22 (inactive)	123
Cc1cc(C)c2c(=O)n(CC(=O)NCCCN3CCN(c4ccccc4F)CC3)sc2n1	15 (inactive)	216
COc1ccc(CCN2CCC(Nc3nc4ccccc4n3Cc3ccc(F)cc3)CC2)cc1	11 (inactive)	728
Cc1oc(-c2cccc(Cl)c2)nc1CN1CCC(C(=O)NCc2ccco2)CC1	100 (inactive)	189
CC1CCCCN1CCNC(=O)c1ccc2c(=O)n(CCc3ccccc3)c(=O)[nH]c2c1 (stereo unspecified)	168 (inactive)	184
Cc1oc(-c2cccc(Cl)c2)nc1CN1CCC(C(=O)NCCCN2CCCC2=O)CC1	166 (inactive)	190
CC(=O)Nc1cc(C(=O)N2CCOCC2)ccc1S(=O)(=O)c1ccc(C)cc1	272 (inactive)	300
CCc1ncc(C(O)c2cccc(OC)c2OC)n1C (stereo unspecified)	285 (inactive)	172
Cc1oc(-c2ccccc2F)nc1CN1CCC(C(=O)NC2CCCCCCC2)CC1	6 (inactive)	90
Cc1ccc(-c2noc(CCC(=O)NCCCN3CCN(c4ccc(F)cc4)CC3)n2)cc1	14 (inactive)	98

Compound	cell event count (at 100 µM)	cell event count (event count, at 10 µM)
CCOC(=O)N1CCN(C(=O)C2CCN(Cc3nc(-c4ccccc4C)oc3C)CC2)CC1	111 (inactive)	244
Cc1cc(N2C(=O)C3C4C=CC(C4)C3C2=O)ccc1Br (stereo unspecified)	272 (inactive)	69.5
Cc1cccc(-c2nc(CN3CCCC(C(=O)NC4CCCC4)C3)c(C)o2)c1 (stereo unspecified)	29 (inactive)	328
COc1ccc(CC(=O)Nc2ccc(-c3nnc(-c4ccc(C)cc4)o3)cc2)cc1	24 (inactive)	112
CCOC(=O)c1c(NCc2ccc3c(c2)OCO3)c2ccccc2[nH]c1=O	39 (inactive)	357
O=C(Nc1ccc2oc(Cc3ccc(Cl)cc3)nc2c1)c1cccnc1	17 (inactive)	96
CCOC(=O)c1sc2ncnc(N3CCN(c4ccc(OC)cc4)CC3)c2c1C	16 (inactive)	76.5
CCn1c(SCC(=O)Nc2ccccc2F)nc2c(c1=O)SC(C)C2 (stereo unspecified)	75 (inactive)	70.5
CCN(CC)CCNC(=O)c1cc2c(-c3ccc(Cl)cc3)nn(C)c2s1	25 (active)	25
O=C(Cn1c(=O)[nH]c2ccsc2c1=O)NC1CCCCCC1	120 (inactive)	118
COc1cc(C2C3=C(Nc4ncnn42)c2ccccc2CC3)cc(OC)c1OC (stereo unspecified)	295 (inactive)	428
Cc1ccnc(NC(=O)CCC(=O)N(CC(=O)NC2CCCCC2)c2cccc(C)c2C)c1	27 (inactive)	66
Cc1oc(-c2ccc(Cl)cc2)nc1CN1CCCC(C(=O)NCc2cccnc2)C1 (stereo unspecified)	28 (inactive)	67
CCc1ccc(-c2nc(CN3CCCC(C(=O)NCCc4ccc(OC)c(OC)c4)C3)c(C)o2)cc1 (stereo unspecified)	8 (inactive)	144
N=c1n(CCO)c2ccccc2n1CCOc1ccc(Cl)cc1Cl	18 (inactive)	272
CCc1cc(C)cc(OCCNC(=O)c2ncn[nH]2)c1	171 (inactive)	54
O=C(NCCCN1CCN(c2ccccc2F)CC1)C1CCC(=O)N1C1CCCCC1 (stereo unspecified)	388 (inactive)	282
Cc1oc(-c2ccc(Cl)cc2)nc1CN1CCC(C(=O)N2CCc3ccccc3C2)CC1	18 (inactive)	320
O=c1cc(N2CCN(c3ccc(F)cc3)CC2)[nH]c(=O)n1C1CCCCC1	173 (inactive)	318
COc1ccc2cc3cc(C(=O)Nc4ccccc4N4CCN(C)CC4)oc3nc2c1	41 (inactive)	334
Cc1nc2c3cnn(-c4ccccc4)c3ncn2n1	159 (inactive)	145

Compound	cell event count (at 100 µM)	cell event count (event count, at 10 µM)
CCc1ccc(-c2nc(CN3CCC(C(=O)NCc4ccc(F)cc4)CC3)c(C)o2)cc1	1 (active)	62.5
O=C(Cn1cnc2ccccc2c1=O)NCCC(=O)N1CCN(c2ccccc2)CC1	158 (inactive)	190
CCOC(=O)N1CCN(C(=O)CCc2c(C)nc3c(c(C)nn3-c3ccc(C)c(C)c3)c2C)CC1	5 (inactive)	222
O=C1c2ccccc2C(Nc2ccc3c(c2)OCO3)N1Cc1ccc2c(c1)OCO2 (stereo unspecified)	178 (inactive)	189
CCOc1ccccc1NC(=O)c1nc[nH]c1C(=O)Nc1ccccc1OCC	20 (inactive)	248
CCOC(=O)N1CCN(S(=O)(=O)c2ccc(C(=O)Nc3nc4ccccc4s3)cc2)CC1	145 (inactive)	172
CCCCOc1ccccc1NC(=O)Cn1c(-c2nonc2N)nc2ccccc21	99 (inactive)	86.5
Cc1ccc2c(c1)NC(=O)C(CC(=O)NCCCN1CCN(c3cc(Cl)ccc3C)CC1)O2 (stereo unspecified)	6 (active)	66
COc1cccc(-c2cc(C(=O)N3CCN(C(c4ccccc4)c4ccccc4)CC3)no2)c1	440 (inactive)	402
O=C(NC1CCCC1)C1CCN(S(=O)(=O)c2cccc3cccnc23)CC1	371 (inactive)	182
O=C(c1ccc(COCC(F)(F)F)o1)N1CCCCCC1	118 (inactive)	104
Cc1ccccc1Cn1cnc2c(cnn2C(C)(C)C)c1=O	13 (inactive)	85
O=C(CCn1c(=O)[nH]c2ccccc2c1=O)NCCCN1CCN(c2cccc(Cl)c2)CC1	14 (inactive)	354
O=C(C1CCN(S(=O)(=O)c2cccc3nsnc23)CC1)N1CC=C(c2ccccc2)CC1	27 (inactive)	258
CCn1c(C(=O)NCCCN2CCc3ccccc3C2)cc2sccc21	16 (inactive)	380
CCOC(=O)c1ccc(NC(=O)Nc2ccc3c4c(cccc24)C(=O)N3CC)cc1	70 (inactive)	254
Cc1oc(-c2ccccc2F)nc1CN1CCC(C(=O)NCc2cccs2)CC1	107 (inactive)	214
O=C(c1ccccc1)c1ccc(N2CCNCC2)cc1	135 (inactive)	168
Cc1oc(-c2ccc(Cl)cc2)nc1CN1CCCC(C(=O)NCc2ccco2)C1 (stereo unspecified)	27 (inactive)	248
CCN(CC)CCCNc1oc(-c2cccc(Cl)c2)nc1C#N	32 (inactive)	227
CCOC(=O)c1c(C)[nH]c(C(=O)COC(=O)C2CC2C)c1C (stereo unspecified)	37 (inactive)	976

Compound	cell event count (at 100 µM)	cell event count (event count, at 10 µM)
CCOc1cccc(-c2nnc3n2N=C(c2cc(OC)ccc2OC)CS3)c1	3 (inactive)	136
Cc1ccc(Cl)cc1N1CCN(C(=O)c2cc3c(=O)n(C)c4ccccc4c3n2C)CC1	31 (active)	10.5
O=C(NCCCN1CCN(c2ccccc2F)CC1)C1CCCN(S(=O)(=O)c2cnc[nH]2)C1 (stereo unspecified)	425 (inactive)	166
O=C(NCCCN1CCN(c2ccccc2F)CC1)C1CCC(=O)N1C1CCCC1 (stereo unspecified)	60 (inactive)	62
Cc1nnc(NCc2n[nH]c(=O)c3ccccc23)c2ccccc12	47 (inactive)	219
O=C(NCCCN1CCN(c2cccc(Cl)c2)CC1)c1ccc(N2CCCC2=O)cc1	52 (inactive)	171
CCOC(=O)C1=C(C)Nc2nc(SC)nn2C1c1ccc(C(=O)OC)cc1 (stereo unspecified)	326 (inactive)	178
O=C(CN1CCN(Cc2ccc3c(c2)OCO3)CC1)N1CCc2[nH]c3ccc(F)cc3c2C1	24 (inactive)	234
COc1ccc(N2CCN(CCCNC(=O)CC3Oc4ccc(C)cc4NC3=O)CC2)cc1 (stereo unspecified)	290 (inactive)	140
CCCCOC(=O)Nc1cc(C(=O)OC)ccc1C(=O)OC	143 (inactive)	206
Cc1ccccc1-c1nc(CN2CCC(C(=O)NCCCN3CC(C)CC(C)C3)CC2)c(C)o1 (stereo unspecified)	11 (inactive)	102
Cc1cc(C)n2nc(SCC(=O)Nc3ccc(F)cc3)nc2n1	226 (inactive)	343
O=C(Cc1ccc(-n2cccc2)cc1)NCc1cccs1	160 (inactive)	133
CCOC(=O)N1CCC(NC(=O)C2CCCN(Cc3nc(-c4cccc(Cl)c4)oc3C)C2)CC1 (stereo unspecified)	33 (inactive)	114
COc1ccc(S(=O)(=O)CCC(=O)O)cc1	153 (inactive)	47
O=c1c2ccccc2nnn1CSc1nnc2sc3ccccc3n12	141 (inactive)	143
COC(=O)Nc1sc2c(c1C(N)=O)CCCCCC2	80 (inactive)	202
CCCCCn1c(=N)n(CC(O)COc2ccccc2OC)c2ccccc21 (stereo unspecified)	20 (inactive)	138
CC(C)(C)OC(=O)N1CCC(C(=O)N2CCCCCC2)CC1	223 (inactive)	123
Cc1cccc(-c2nc(CN3CCCC(C(=O)NC4CCC(C)CC4)C3)c(C)o2)c1 (stereo unspecified)	5 (inactive)	138
